Source: PubChem (several laboratories)
M1 agonist: M1 muscarinic receptor agonism; B-score at 10 µM; actives 3% (n = 64,000); AID 626; CHO-M1 cells, Fluo-4 calcium fluorescence, agonist mode; stronger effect = higher value;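 active = fluorescence rise, raw or as B-score row- and column-corrected plate score, outside the 99.7% band of its plate's samples, either direction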
Cdc25B inh: human M-phase inducer phosphatase 2 inhibition | P30305 | inhibition, %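 (compounds tested at 10 µM final in the well)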 | actives 0.1% (n = 65,000) | AID 368 | recombinant Cdc25B, OMFP fluorescence Ex485/Em525; in the data active = inhibition above about 50%
DUSP1 inh: human dual specificity phosphatase 1 inhibition | recombinant MKP-1, OMFP hydrolysis fluorescence | P28562 | inhibition, %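 (compounds tested at a single concentration somewhere between 10 and 100 µM)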 | actives 0.15% (n = 65,000);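 active = inhibition above about 50%, limit read from the data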;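 note: 0% = DMSO max control wells and 100% = wells with enzyme stopped by NaOH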
Target sequence (P28562 whole entry, looked up): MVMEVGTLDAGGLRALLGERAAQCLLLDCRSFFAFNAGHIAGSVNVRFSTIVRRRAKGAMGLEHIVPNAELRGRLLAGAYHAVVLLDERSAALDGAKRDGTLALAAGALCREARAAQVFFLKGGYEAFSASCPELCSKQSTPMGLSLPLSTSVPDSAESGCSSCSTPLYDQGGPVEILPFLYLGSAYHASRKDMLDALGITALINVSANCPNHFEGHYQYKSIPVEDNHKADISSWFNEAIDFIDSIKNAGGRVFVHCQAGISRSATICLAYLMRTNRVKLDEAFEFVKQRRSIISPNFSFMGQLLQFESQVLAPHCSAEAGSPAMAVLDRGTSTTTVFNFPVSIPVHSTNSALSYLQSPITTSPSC
M1 antagonist: M1 muscarinic receptor (rat) antagonism; B-score at 10 µM; actives 3.4% (n = 64,000); P08482; AID 628; CHO-M1 cells, Fluo-4 calcium, ACh EC80 antagonist mode; stronger effect = lower value;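 active = calcium fluorescence response, raw or row-and-column corrected B-score, differing from the plate sample mean either way at a set confidence level, mostly lower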
Hsp90 block: displaces geldanamycin probe from tumor Hsp90 | P07900 | actives 0.35% (n = 64,000) | AID 429 | inhibition, % at 30 µM | NCI-N417 lysate Hsp90, Cy3B-geldanamycin FP displacement;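 active = inhibition above 50%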;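 note: 0% = tracer plus lysate wells and 100% = tracer alone without lysate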
MMP13 inh: blocks human MMP13 activity; P45452; MMP-13 fTHP FRET cleavage, Mca fluorescence; inhibition, % at 4 µM; AID 570; actives 0.07% (n = 65,000);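 active = inhibition above the mean of compound-free control plate wells plus 3 SD, cut at about 14% in these data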;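 note: 0% = DMSO wells and 100% = wells with reference MMP-13 inhibitor after basal subtraction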
The depositor's hits bear a star; . = no result given. Most compounds without a hit are left out; they make up all but 6.1% or so of the library.

SMILES	M1 agonist	Cdc25B inh	DUSP1 inh	M1 antagonist	Hsp90 block	MMP13 inh
Cc1csc(SCc2nc3sc4c(c3c(=O)[nH]2)CCC4)n1	-0.568	0.3	-0.6	-0.0866	-1.3	-2.4
Cc1cc(=O)[nH]c(SCC(=O)N2CCCCCC2)n1	-0.405	-15.3	26.2	1.64	-3.0	0.4
O=C(CSc1nnc(Cc2cc(=O)[nH]c(=O)[nH]2)n1-c1ccccc1)NCC1CCCO1 (configuration not stated)	0.329	5.2	0.0	0.0204	89.4*	-3.4
CCOC(=O)c1cc(NC(=O)c2ccoc2C)cc(C(=O)OCC)c1	0.943	-1.1	-0.7	-0.034	-1.3	1.6
Nn1c(Nc2ccccc2)nc2ccccc2c1=O	-0.655	-2.9	-14.0	-0.653	-2.1	-2.4
O=C1NCCCC1C(=O)Nc1ccccn1 (configuration not stated)	0.0332	6.1	21.6	-0.07	-3.1	-5.5
O=C(Nc1ccc2c(c1)OC1(CCCC1)O2)C1CC1	-0.251	-6.0	6.3	-0.818	0.6	3.5
COc1ccc(C(=O)N(Cc2nc(-c3ccc(C)cc3)no2)C2CCCCC2)cc1OC	.	-11.5	9.4	.	-2.7	3.6
COc1cccc(NC(=O)CSc2nc3c(c(-c4ccco4)c2C#N)CCCC3)c1	-2.62*	6.4	-14.0	0.26	-5.2	5.3
Cc1ccc(NC(=O)C2CCN(C(=O)NC3CCCCC3)CC2)cc1Cl	-0.331	-0.1	-8.0	0.229	-2.0	-4.1
O=C(Cn1[nH]c(=O)c2ccccc2c1=O)Nc1ccc2c(c1)CCC2	-0.916	-2.8	28.2	-0.516	-4.1	2.6
COc1ccc2c3c(cccc13)NN=C2C	0.6	-4.6	11.7	-0.0779	86.5*	3.2
Cc1cc2c(s1)c1cnn(CC(=O)NCCc3ccccc3)c(=O)c1n2C	0.00528	0.3	18.4	3.06*	-4.7	-4.0
CCC(C)NS(=O)(=O)c1ccc(NS(C)(=O)=O)cc1 (configuration not stated)	-0.0354	-7.4	-1.3	0.00215	-2.1	1.5
CCN(C(=O)CCc1nc(-c2ccccc2F)no1)c1cc(OC)ccc1OC	0.725	-23.4	-10.2	-0.586	1.9	1.7
CCC(C(=O)Nc1nccs1)(C(F)(F)F)C(F)(F)F	7.39*	-32.1	-1.4	-0.526	-2.2	-5.3
CN(C)CCCN1C(=O)C(=O)/C(=C(/O)c2ccc(OCc3ccccc3)cc2)C1c1cccnc1 (configuration not stated)	0.0118	2.1	-8.7	-0.465	77.6*	0.4
NCC(O)(CS(=O)(=O)O)c1ccc(Cl)cc1 (configuration not stated)	.	.	.	.	0.9	.
CCOC(=O)N1CCc2c(sc(NC(=O)c3ccc(Cl)s3)c2C(N)=O)C1	5.26*	8.0	37.0	-0.042	-3.4	2.7
Cc1cc2ncn(CCOc3ccccc3C#N)c2cc1C	-0.215	-8.3	4.8	0.43	-2.4	2.5
CC(C)OC(=O)Cn1cnc2ccc(Br)cc2c1=O	0.587	-0.5	-6.9	-0.000359	-0.6	-4.1
O=C(CSc1ncn[nH]1)NCCOc1ccccc1	0.0214	1.3	6.4	0.175	-0.3	0.1
CC1=C(C(=O)OCC2CCCO2)C(c2ccc(C)o2)C2=C(CC(c3ccc(N(C)C)cc3)CC2=O)N1 (configuration not stated)	5.57*	-9.1	20.9	-0.241	-10.7	3.4
CCOC(=O)N1CCN(S(=O)(=O)c2cc(Cl)ccc2Cl)CC1	-0.741	-2.8	-4.9	0.95*	-8.6	1.0
COC(=O)c1ccccc1NC(=O)CSc1nc(O)cc(=O)n1C1CCCC1	43.8*	-8.3	32.0	0.686	-4.1	-1.8
SMILES	M1 agonist	Cdc25B inh	DUSP1 inh	M1 antagonist	Hsp90 block	MMP13 inh
CCOCCCN1CC(C(=O)NCCc2ccccc2)CC1=O (configuration not stated)	0.292	-8.2	-8.6	2.2*	-2.3	2.3
CC12CC(NC(=O)N1c1cccc(C(=O)Nc3ncn[nH]3)c1)c1ccccc1O2 (configuration not stated)	-0.21	4.1	-12.6	0.907	-1.5	-2.1
Cc1ccc(NC(=O)c2cc(-c3cccc(O)c3)on2)cc1C	-0.0316	0.0	-3.8	-0.193	-3.4	-1.4
CC(C)COCC(CN(Cc1ccccc1)c1ccccc1)N1CCCC1 (configuration not stated)	.	.	.	.	64.2*	.
CC(Sc1nnc(N)s1)c1ccccc1Cl (configuration not stated)	-1.06	-16.1	2.2	-0.915	-0.6	-3.0
OCc1nc2ccccc2n1CCCOc1ccc(Br)cc1	1.17	-10.9	12.2	0.0315	-5.6	5.1
Cc1noc(/C=C/N(C)C)c1S(=O)(=O)N(C)CC(=O)N1CCc2ccccc21	0.524	6.5	6.6	-0.00521	5.3	4.3
Cc1ccc(S(=O)(=O)n2nc(-c3ccco3)nc2SCc2ccccc2)cc1	2.17*	1.1	5.4	-1.19	0.0	5.4
COCCCNC(CC(=O)Nc1ccc(OC)cc1OC)C(=O)O (configuration not stated)	0.455	-8.4	-10.0	1.2	4.9	3.3
COCCn1c(-c2ccccc2F)n[nH]c1=S	0.979	-3.3	10.1	-0.33	-1.1	6.0
CC1(C)Cc2c(sc(NC(=O)c3ccco3)c2C#N)CO1	0.133	16.1	-6.4	-0.357	-1.1	-1.0
Oc1ccc(C=Nc2ccc3ncccc3c2)c(O)c1	-0.0101	4.3	9.2	-0.141	76.0*	-1.0
COc1cccc(C(=O)NCC(=O)n2nc(C)cc2C)c1	-0.298	21.5	-17.0	-0.0331	121.4*	0.5
O=C1c2ccccc2C(O)N1Cc1ccco1 (configuration not stated)	-0.00206	-6.4	15.6	0.598	0.3	1.8
Cc1cccc(N2CCN(C(=O)C3CCCN(S(=O)(=O)c4cccc5cccnc45)C3)CC2)c1C (configuration not stated)	4.61*	-23.9	9.2	-0.709	-5.6	-2.5
CN(CCO)c1ncnc2nc[nH]c12	0.825	-9.2	5.9	0.723*	1.8	-1.4
N=c1sccn1CC(=O)Nc1ccccc1-c1ccccc1	0.811	-8.1	-4.1	-1.24	.	1.2
CCn1cnc2scc(-c3ccccc3)c2c1=O	-1.19	-10.6	3.2	10.4*	0.9	0.6
O=C(CSCc1n[nH]c(=O)[nH]1)NCCOc1cccc(Oc2ccccc2)c1	0.714	-8.2	9.8	1.31	-1.8	15.3*
O=C1C2=C(SCCS2)C(=O)N1CCCO	7.9*	-2.4	-2.0	0.101	-5.2	3.9
Cc1ccc(S(=O)(=O)Nc2cccc3ncccc23)s1	0.517	1.9	20.1	-0.159	6.6	-0.5
CCOC(=O)c1ccc(CNC(=O)Cn2nnc(-c3ccc(C)cc3)n2)o1	-0.616	-8.1	-8.6	-0.237	-2.5	6.9
Clc1ccc2nc(NC3=NCN(CCN4CCOCC4)CN3)nc(-c3ccccc3)c2c1	0.8	0.4	-3.3	-15*	2.5	-15.8
COc1ccccc1N1CCN(CC(=O)Nc2cc(C)nn2-c2nc(C)cc(C)n2)CC1	3.41*	-9.6	6.1	-0.0283	.	7.0
CN1CCN(c2ccc(NC(=O)Cc3ccccc3)cc2)CC1	0.0577	8.5	17.0	-0.219	-9.9	2.4
